In the OligoGym collection one finds sensor-assay potency score (higher = more potent) data, which are given here for 36 sequences.
Further: reference of the scale not given here.

One assay deals with RWDD2B. The assay is described as follows: pooled miR-30 sensor sort-seq; sequence = guide strand. The settings on record: shRNA.
TTTCAGTTCTGCTACAGCCAGC yielded a sensor-assay potency score (higher = more potent) of -0.902.

TAACACTGAACACTTTTTCTTC: the sensor-assay potency score (higher = more potent) was -0.298.

Turning to TAGAATATTCTTTCTTTTGCAT, the sensor-assay potency score (higher = more potent) turned out to be 0.0563.

Turning to TTGGACATGTGTAAGTTTCTTG, the sensor-assay potency score (higher = more potent) was 0.645.

Take TTCAGTATACAAACATCTCCAT: the sensor-assay potency score (higher = more potent) was found to be 0.0635.

In turn, TCCATTAACACTGAACACTTTT yielded a sensor-assay potency score (higher = more potent) of -0.901.

As for TCAACTGACTGGACTGTGCTTC, the sensor-assay potency score (higher = more potent) stood at 0.407.

On to TTTTTCGTCAGATACATCCAGG, for which the sensor-assay potency score (higher = more potent) is -0.29.

Sequence TTGATAGTAAAGTAGACTTTTG gave a sensor-assay potency score (higher = more potent) of -1.18.

The sequence TCTTCTTTTCAATACAATCTTT showed a sensor-assay potency score (higher = more potent) of -0.675.

For TCAGTATACAAACATCTCCATG, the sensor-assay potency score (higher = more potent) was -1.45.

As for TTCCACACAAACAACACCAGGT, the sensor-assay potency score (higher = more potent) was determined as 0.95.

For another assay, the target named is RXFP4. Described as above. The settings on record: shRNA.
For the sequence TTGCTTGCGACCCACCGCCTGC, the sensor-assay potency score (higher = more potent) is -0.81.

On to TACAGCACAGGGTTGAGGCAGC, for which the sensor-assay potency score (higher = more potent) is -0.483.

Sequence TAGCTGGTGGTGATGACGCCCA yielded a sensor-assay potency score (higher = more potent) of -0.885.

Consider TCTTGCAGAGGGCACCTCCGAA, for which the sensor-assay potency score (higher = more potent) was -1.29.

In the case of TTGAAGACGAAGGTGTCTGAAG, the sensor-assay potency score (higher = more potent) was -0.402.

The sequence TAGGAATTTGACAGGCATCGGA yielded a sensor-assay potency score (higher = more potent) of 0.2.

TAGAAGGGCGGCTCTCCCGGGG returned a sensor-assay potency score (higher = more potent) of -0.734.

AGGAATTTGACAGGCATCGGAG: the sensor-assay potency score (higher = more potent) is -1.05.

As for AACTTCACCAGGACACCCCAGA, the sensor-assay potency score (higher = more potent) is -1.12.

On to TAGCGAGCAACGCTCAGCGCTG, for which the sensor-assay potency score (higher = more potent) was -1.3.

Turning to TCAGGAGACAGTACAGCACAGG, the sensor-assay potency score (higher = more potent) was -0.981.

TAGACGTTGAGGACAGTGGCCG returned a sensor-assay potency score (higher = more potent) of 0.159.

For the next assay, the target named is RYK. The assay is described as above. As to conditions: shRNA.
As to TTGTATTATCTCCTTTTCCAGA, the sensor-assay potency score (higher = more potent) is -1.16.

TAACTGTTTTGACAAATGCTTG registered a sensor-assay potency score (higher = more potent) of -1.47.

TATTGCTATATCCTTCACCTTG: the sensor-assay potency score (higher = more potent) is -0.912.

Regarding TTTTCATCTATTAAAATCCCAT, the sensor-assay potency score (higher = more potent) is -0.695.

Turning to TTGTAGCACATTTTCCTTCGTT, the sensor-assay potency score (higher = more potent) is 0.000719.

TTGTCTGTGATCTTAACTTGAA had a sensor-assay potency score (higher = more potent) of -0.554.

Take TTGAAGACAAACCATTTCCCAG: the sensor-assay potency score (higher = more potent) was -0.946.

TTTAGAGTTATCCTCTCTCTGG came in with a sensor-assay potency score (higher = more potent) of -0.8.

TATTCGGTAACCATCTTTCAGG had a sensor-assay potency score (higher = more potent) of -0.693.

Sequence TTTTTGTAGCACATTTTCCTTC displayed a sensor-assay potency score (higher = more potent) of -0.15.

With TTACTGCACAACAAACCCCTAC, the sensor-assay potency score (higher = more potent) is -0.546.

Regarding TTTCATACTATGAAGGTGCAAA, the sensor-assay potency score (higher = more potent) was -0.131.
